Article PMC4552634, “A New Set of Chemical Starting Points with Plasmodium falciparum Transmission-Blocking Potential for Antimalarial Drug Discovery” (PLoS ONE, 2015)
In all, about 13,000 compounds went through this assay and about 3,200 (25%) showed an effect of 50% or more. The list shows a part of the results.

tested on: P. falciparum stage V gametocytes; set-up: BacTiter-Glo ATP luminescence viability of purified stage V gametocytes in 384-well plates, per cent inhibition versus DMSO; details: 48 h, 5 µM; inhibitor

Row | Structure (SMILES) | % Inhibition
1 | N#Cc1ccc(-c2ccc3nc(N4CCCN(C5CCC5)CC4)ccc3c2)cc1 [TCMDC-136368] | 18.23%
2 | CCC(=O)OC(CCN(CC)CC)(c1ccccc1)c1ccccc1 [TCMDC-131415] | 15.82%
3 | COc1ccc(NC(=O)/C=C/c2ccc(Cl)c(Cl)c2)cc1N1CCN(C)CC1 [TCMDC-139042] | -34.01%
4 | CC(=NNC(=S)NCc1ccco1)c1ccccn1 [TCMDC-137906] | 99.6%
5 | CN(C)Cc1ccc2nc(-c3cccc(Cc4cc(Cl)ccc4OCc4ccc(Cl)cc4F)n3)[nH]c2c1 [TCMDC-136892] | 34.33%
6 | NC1CCN(Cc2ccc(-c3ccc(-c4nc5ccc(F)cc5[nH]4)s3)cc2)C1 (stereo not drawn) [TCMDC-133854] | 66.76%
7 | Cc1ccc2ccncc2c1N [TCMDC-138025] | -56.11%
8 | CCCCNC(=O)[C@@H]1CCCN1C(=O)c1ccc(O)c(-c2ccc(Cl)c(Cl)c2)c1 [TCMDC-140837] | 7.64%
9 | Cc1cccc2nc(-c3ccc(-c4ccc(CNCCc5ccncc5)cc4)cc3)[nH]c12.O=C(O)C(F)(F)F [TCMDC-132855] | 4.84%
10 | COc1cccc2[nH]c(NCCCNCc3cc(Br)cc(Br)c3)nc12 [TCMDC-139984] | 1.75%
11 | COc1cc(NC(=O)c2cccs2)c(OC)cc1NC(=O)Nc1cccc(Cl)c1 [TCMDC-123531] | -32.35%
12 | Cc1cccc2nc(-c3ccc(-c4cccc(CN5CCC(C(N)=O)CC5)c4)s3)[nH]c12.O=C(O)C(F)(F)F [TCMDC-132690] | -2.69%
13 | COC(=O)c1cccc(NC(=O)NC2CCN(c3ccnc(Nc4ccc(F)cc4)n3)C2)c1 (stereo not shown) [TCMDC-133606] | -36.49%
14 | COc1cccc(Nc2nc(Nc3cccc(C#N)c3)cc(C(F)(F)F)n2)c1 [TCMDC-133462] | -24.01%
15 | CCc1cn(CCCOC)c2ccc(C(=O)N[C@@H](Cc3ccccc3)[C@H](O)CNCc3cccc(C(F)(F)F)c3)cc12 [TCMDC-135241] | 4.563%
16 | O=C(Nc1ccc(N2CCN(C(=O)/C=C/c3ccccc3)CC2)c(Cl)c1)c1ccc([N+](=O)[O-])o1 [TCMDC-125229] | 0.8671%
17 | CC1Cc2ccccc2N1S(=O)(=O)c1cc(OCC(F)(F)F)ccc1OCC(F)(F)F (stereo not shown) [TCMDC-124044] | -9.787%
18 | C(=Cc1nc2ccccc2s1)c1ccc2c(c1)OCCO2 [TCMDC-124539] | 68.35%
19 | Cc1cc(N(C)C)nc(Nc2ccc(NC(=O)c3ccccc3F)cc2)n1 [TCMDC-124725] | 4.015%
20 | CCCNCc1ccc(-c2ccc(CN(CCOC)C(=O)COc3ccccc3Cl)cc2)nc1 [TCMDC-141541] | 51.3%
21 | CCn1c(-c2nonc2N)nc2c(-c3cccc(NC(=O)Nc4cccc(C#N)c4)c3)ncc(OCCCN)c21 [TCMDC-136195] | 98.06%
22 | Cc1[nH]c(C)c(C(F)(F)F)c(=O)c1-c1ccc(Oc2ccc(OC(F)(F)F)cc2)cc1 [TCMDC-135444] | 33.82%
23 | Cc1cc(N2CCOCC2)nc(Nc2ccc(NC(=O)Nc3ccc(F)cc3)cc2)n1 [TCMDC-124956] | -1.746%

Row | Structure (SMILES) | % Inhibition
24 | CNc1nc(NN=Cc2ccccc2Cl)nc(Nc2cccc(C(F)(F)F)c2)n1 [TCMDC-124188] | -11.55%
25 | Cc1ccc(OCC2CCN(c3ncc(C(=O)NCCCN4CCCC4=O)cc3Cl)CC2)cc1 [TCMDC-134056] | 53.1%
26 | CCN(CCS(C)(=O)=O)Cc1ccc(-c2ccc3ncnc(Nc4ccc(OCc5cccc(F)c5)c(Cl)c4)c3c2)o1 [TCMDC-138533] | -31.95%
27 | COc1ccccc1NC(=O)CSc1nc2cccnc2n1-c1ccccc1OC [TCMDC-123645] | 66.58%
28 | COc1ccc(CN2CCN(C(=O)c3cccs3)CC2)c(O)c1 [TCMDC-139298] | 16.42%
29 | Cc1cccc(C)c1CNc1ccnc2cc(C#N)ccc12 [TCMDC-132170] | 2.762%
30 | NCc1ccc(CNCc2cccc(-c3ccc(-c4nc5cc(C(F)(F)F)ccc5[nH]4)cc3)c2)cc1 [TCMDC-132811] | 93.89%
31 | O=[N+]([O-])c1cccc(CNCC2CCN(Cc3ccc(O)cc3)CC2)c1 [TCMDC-141212] | 5.704%
32 | CC(=O)Nc1ccc(OCCN(CC(C)C)c2ccc(C#N)c(C(F)(F)F)c2)c(Cl)c1 [TCMDC-137002] | 29.5%
33 | OCCCCCCNc1nc(NCc2ccccc2-c2ccc(C(F)(F)F)cc2)nc(N2CCNCC2)n1 [TCMDC-134126] | 66.94%
34 | N#Cc1cncc(-c2nc3c(N4CCCC(N)C4)cccc3n2CCNCc2ccccc2)c1 (stereo not shown) [TCMDC-135364] | -9.75%
35 | FC(F)(F)c1ccc(N2CCCN(Cc3cccc(-c4ccccc4CNCc4ccc5c(c4)OCO5)c3)CC2)nc1 [TCMDC-140216] | -3.324%
36 | C[C@@]12C[C@@H](Nc3nc(NCCc4ccc(O)cc4)nc(N4CCNCC4)n3)C[C@@H](C1)c1cccc(Cl)c1O2 [TCMDC-134047] | -6.304%
37 | CC(C)C[C@H](Nc1ccnc(NCC2CCCCC2)n1)C(=O)NCCc1ccccc1 [TCMDC-134713] | -30.95%
38 | CC(=O)Nc1ccc(OCCN(Cc2ccccc2C(F)(F)F)c2ccc(C#N)c(C(F)(F)F)c2)c(Cl)c1 [TCMDC-132790] | 76.06%
39 | N#Cc1ccc(N2CCN(C(=O)c3cccc(-c4noc(C(F)(F)F)n4)c3)CC2)nc1 [TCMDC-132424] | 8.571%
40 | O=C(NC1CCN(Cc2ccccc2)CC1)c1ccc(-c2nc3cc(Cl)c(Cl)cc3[nH]2)s1 [TCMDC-140086] | -3.887%
41 | c1cnc2ccc(NCc3ccc(-c4ccc(CNC5CCCC5)cc4)cc3)cc2c1 [TCMDC-140727] | 45.47%
42 | FC(F)(F)c1ccc2c(C=Cc3ccncc3)c[nH]c2c1 [TCMDC-137257] | 12.06%
43 | CCOC(=O)CCCCCNC[C@H](O)c1ccccc1 [TCMDC-131776] | -2.137%
44 | CCCN(CCCCCCNCCc1ccc(Cl)cc1)CCc1ccc(O)c(O)c1 [TCMDC-131274] | 104.4%
45 | O=C(/C=C/c1ccc(Cl)c(Cl)c1)NCCCCCN1CCC(NC(=O)NC2CCCC2)CC1 [TCMDC-135699] | -68.94%
46 | CCN(CC)Cc1cc(Nc2ccnc3cc(Cl)ccc23)ccc1O [TCMDC-123932] | -15.23%

Row | Structure (SMILES) | % Inhibition
47 | CCCCN(CCCC)Cc1cc2ccccc2cc1O [TCMDC-137590] | -20.89%
48 | COc1cc2nc(Nc3ccc4c(ccn4Cc4ccccc4)c3)nc(Nc3ccc4c(ccn4Cc4ccccc4)c3)c2cc1OC [TCMDC-138237] | 94.63%
49 | Cc1cccc2nc(-c3ccc(-c4ccc(C(=O)NCCc5cn(C)cn5)cc4)s3)[nH]c12 [TCMDC-132499] | -4.132%
50 | CCC(C)NS(=O)(=O)c1ccc2nc(Nc3ccc(C)c(Cl)c3)n(C3CCCCC3)c2c1 (stereo not shown) [TCMDC-136233] | -49.77%
51 | Cc1cc(N[C@@H](CC(C)C)C(=O)NCc2cccc(F)c2)nc(NCCc2ccc(F)cc2)n1 [TCMDC-134792] | 53.15%
52 | Cn1nc(C(=O)N2CCC(c3[nH]ncc3Cc3ccccc3)CC2)c2ccccc2c1=O [TCMDC-124642] | 16.79%
53 | Cc1sc(C)c(C(F)(F)F)c1CNCCCNc1cc(=O)c2ccccc2[nH]1 [TCMDC-140766] | -57.97%
54 | CC1(CCCCN2CC=C(c3c[nH]c4ccccc34)CC2)C(=O)Nc2ccccc21 (stereo not shown) [TCMDC-140717] | -30.41%
55 | Cc1cc(NCCC(=O)NCCOc2ccccc2)nc(NCCc2ccc(F)cc2)n1 [TCMDC-134865] | 48.39%
56 | O=C(Nc1ccc2ccccc2c1)c1ccc(CN2CCC(Cc3ccccc3)CC2)cc1 [TCMDC-123818] | 92.78%
57 | CCN(CC)/C(=N/C(=N)Nc1ccc(Cl)c(Cl)c1)NCCCCCCN/C(=N\C(=N)Nc1ccc(Cl)c(Cl)c1)N(CC)CC [TCMDC-131808] | 116.2%
58 | CCCCC(CC)CN1C(=O)C(c2ccccc2)(c2ccccc2)N=C1N (stereo not shown) [TCMDC-136814] | -93.32%
59 | CN(C)S(=O)(=O)n1ccc2c3c(N)nc(N)nc3ccc21 [TCMDC-137973] | -6.92%
60 | CCc1ccc(C2CCN(CCCCNC(=O)c3ccc(NC(=O)c4ccc(Cl)cc4)cc3)CC2)c(OC(C)=O)c1 [TCMDC-138648] | 96.99%
61 | CCN(CC)C(=NC(=N)Nc1ccc(Cl)cc1)NCCCCCCCCNC(=NC(=N)Nc1ccc(Cl)cc1)N(CC)CC [TCMDC-131812] | 116.8%
62 | O=C(Nc1ccc(Cl)c(Cl)c1)Nc1ccccc1N1CCNCC1 [TCMDC-133727] | 92.01%
63 | CC(C)(CNCc1ccc(F)c(F)c1)c1nc(-c2ccc(Cl)c(O)c2)c(-c2ccncc2)[nH]1 [TCMDC-140672] | -67.6%
64 | N#Cc1ccc2c(c1)CCN(CCCn1c(-c3ccc4ccccc4c3)nc3ccncc31)CC2 [TCMDC-135551] | 19.09%
65 | COc1ccc(NC(=O)Nc2nc3ccccc3s2)cc1N1CCN(C)CC1 [TCMDC-139872] | -6.741%
66 | O=C(/C=C/c1ccc(Cl)c(Cl)c1)NCCCCCN1CCC(NC(=O)Nc2cc(Cl)cc(Cl)c2)CC1 [TCMDC-135727] | -63.17%
67 | CO/C(=C\C=C\c1cc2cc(Cl)c(Cl)cc2[nH]1)C(=O)NCCCN1CCN(c2ccc(OC)cc2)CC1 [TCMDC-139175] | -57.04%
